Source: the supplement of paper PMC10681739

Key:
ETS1 [1] = molecular target: T1, ETS1 (UniProt P14921); assay: ETS1 binding intensity (PBM fluorescence), ETS1 alone (arbitrary fluorescence units); higher = stronger binding; conditions: ETS1 concentration 1 nM; RUNX1 concentration 0 nM
T1 sequence: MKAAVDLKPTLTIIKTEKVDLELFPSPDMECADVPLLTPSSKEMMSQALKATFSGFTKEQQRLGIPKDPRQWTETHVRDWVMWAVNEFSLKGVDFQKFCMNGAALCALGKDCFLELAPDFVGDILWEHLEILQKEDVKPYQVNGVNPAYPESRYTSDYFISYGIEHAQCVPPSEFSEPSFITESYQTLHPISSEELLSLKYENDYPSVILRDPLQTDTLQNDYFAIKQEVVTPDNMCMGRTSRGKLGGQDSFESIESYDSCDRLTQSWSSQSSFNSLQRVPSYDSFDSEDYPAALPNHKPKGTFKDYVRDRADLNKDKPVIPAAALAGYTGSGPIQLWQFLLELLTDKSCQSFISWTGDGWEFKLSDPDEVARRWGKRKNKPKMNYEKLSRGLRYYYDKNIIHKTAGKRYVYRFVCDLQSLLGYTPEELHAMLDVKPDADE

ETS1 [2] = molecular target: T1, ETS1; assay: ETS1 binding intensity (PBM fluorescence) in presence of RUNX1, normalised to ETS1-only experiment (arbitrary fluorescence units); higher = stronger binding; conditions: ETS1 concentration 1 nM; RUNX1 concentration 25 nM
RUNX1 [3] = molecular target: RUNX1 (UniProt Q01196); assay: RUNX1 binding intensity (PBM fluorescence) in presence of ETS1, normalised to RUNX1-only experiment (arbitrary fluorescence units); higher = stronger binding; conditions: RUNX1 concentration 2 nM; ETS1 concentration 25 nM
Procedure: (§1)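 Cooperative gcPBM on 36-bp genomic probes with neighbouring ETS1 and RUNX1 sites. Recombinant human RUNX1 (2 nM) was incubated alone or with ETS1 (25 nM) and detected with anti-RUNX1 antibody plus Alexa488 secondary. Values are medians over 4 replicate spots; the RUNX1+ETS1 data were normalised to the RUNX1-only data. The probes sit in constant array flanks that are not printed.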

RUNX1 [4] = molecular target: RUNX1 (UniProt Q01196); assay: RUNX1 binding intensity (PBM fluorescence), RUNX1 alone (arbitrary fluorescence units); higher = stronger binding; conditions: RUNX1 concentration 2 nM; ETS1 concentration 0 nM
Procedure: as §1
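Wherever RUNX1 binding intensity (PBM fluorescence) in presence of ETS1, normalised to RUNX1-only experiment is given: Full-length recombinant human ETS1 or RUNX1 bound to double-stranded 36-bp genomic probes on microarrays, detected by protein-specific primary antibody and Alexa488 secondary, spot fluorescence as median of four replicate spots.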
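Wherever RUNX1 binding intensity (PBM fluorescence), RUNX1 alone is given: Full-length recombinant human RUNX1 bound to double-stranded 36-bp genomic probes on a high-density microarray, scored as Alexa488 fluorescence per spot via anti-RUNX1 antibody, median of four replicate spots.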

Chain of RUNX1 (Q01196 whole entry): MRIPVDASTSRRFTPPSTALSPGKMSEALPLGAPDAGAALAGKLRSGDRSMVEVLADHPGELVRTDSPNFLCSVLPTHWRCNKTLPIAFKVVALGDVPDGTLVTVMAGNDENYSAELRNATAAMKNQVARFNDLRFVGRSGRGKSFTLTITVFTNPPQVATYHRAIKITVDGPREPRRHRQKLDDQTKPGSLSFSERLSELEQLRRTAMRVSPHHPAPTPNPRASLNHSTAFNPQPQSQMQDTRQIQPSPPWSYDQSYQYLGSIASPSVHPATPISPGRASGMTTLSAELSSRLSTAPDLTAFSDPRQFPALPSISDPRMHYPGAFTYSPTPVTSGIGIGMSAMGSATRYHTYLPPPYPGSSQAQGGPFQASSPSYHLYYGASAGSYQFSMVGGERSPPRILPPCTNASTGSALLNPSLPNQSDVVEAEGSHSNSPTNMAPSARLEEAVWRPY

Row | Sequence | ETS1 binding intensity (ETS1 [1]) | ETS1 binding intensity (ETS1 [2]) | RUNX1 binding intensity (RUNX1 [3]) | RUNX1 binding intensity (RUNX1 [4])
1 | TGAGCACTGAGCACTTCCTGTGGCTTCTGAAGCTCC | 1860 | 2040 | 1310 | –
2 | TCTGGATTTCCTGTGGGGCTCTCCCACAAGCAGTAC | 518 | 506 | 1390 | –
3 | CCAACACAGGAAATAATTTGAAACCACAATCAGAAA | 1270 | 4460 | 3290 | –
4 | TAAATGTTTCCTAAAAGCTCTTTCATAAACCACAGT | 390 | 669 | 884 | –
5 | ATGCCTGTAGGAGGATGTGGTTTCTACACAACTCTG | 981 | 5640 | 1400 | –
6 | ACCTCATCCTGCTGTTCTTGTGTGTGGTTGAGCAGT | 453 | 432 | 1340 | –
7 | GGACCCAGCAGAGGATGTGGTTACAGGGCCATGATA | 720 | 5450 | 2170 | –
8 | GTGGGAGCGGAAGCCTGAGCGGCCTGCGGCCTCCGG | 863 | 1070 | 1040 | –
9 | GGCTGGCCTAGGAACTTCCGCCACAAGTCCCGCCCC | 1860 | 2220 | 1390 | –
10 | GTTCTCCACATCCTGTTCCGTAGCTGTGGTGCACCG | 1600 | 1780 | 8880 | –
11 | CTCTTTCACAAAGGAAATGGAAACCACAAAGAGGAC | 2140 | 14700 | 3930 | –
12 | CAGAAAGAGGAAATGATGCGAGTCCACACCGCAGGC | 788 | 2610 | 1170 | –
13 | CCCTCTCTTCTTCCTCCCCCACCACAAAAGTCACAG | 550 | 641 | 2280 | –
14 | GATGCTCTAACAGGAAGTGGGTTAAGGAGCTGCACT | 12200 | 14100 | 2390 | –
15 | CCGCCGCGCGCCGGATGCTAAGACCGCGATTTCCCC | 4180 | 7590 | 1110 | –
16 | TCATTCTCTGATAAAGGAAGTGGTTACAGCACAATT | 2910 | 10200 | 1270 | –
17 | ATGTCCCCAGGAGGATGTGGTGTGTCCACAGGAGGA | 759 | 1650 | 875 | –
18 | GAAAGCTGCACTATTTCCTGAGGTTAGAGGTTTAAA | 522 | 502 | 1040 | –
19 | AGCTGTTTGGTCACAGGATGTGGTTATTAGAATAGG | 4800 | 27900 | 4040 | –
20 | TGCTTTTCAGGTGCAGGAAGTGGTTTGCCTTTGCCC | 7810 | 11000 | 1200 | –
21 | CACCAGGACGCAACAGGAAACCACAAAGGCCTGAGA | 2390 | 6500 | 5270 | –
22 | AGTGGCTACCACTTCCTTCTCTTACCACAGTTCCTT | 442 | 607 | 4520 | –
23 | GCCCGGAAGCGCGACGCTGGAGCTGCGGGGTTACCA | 773 | 887 | 882 | –
24 | CGGGACCTGTTTCCTTGGGAACCACAAGATAAGACC | 407 | 520 | 892 | –
25 | GATGGTGTCTTTTGGGGATGTGGGTTTGGGGGATGG | 564 | 1610 | 961 | –
26 | ACCTGAGCAGGAAGTAGCTGAGGTCGCGGTGCAGCA | 2940 | 3750 | 1080 | –
27 | AGTCGGAAGCCATCTGCCCCAACTTGCGGTCTTCAC | – | – | 1080 | 1070
28 | CAGAGGAAGCCCACCCCATAAAAGAACCACAGATAA | – | – | 864 | 1010
29 | AATCGCGCAGTTCCGCAGCTGCCGCCCCACAACCGT | – | – | 960 | 863
30 | GGCGACCAGCTCCGGAAAGCGCGGTGGGGACGCGCT | – | – | 865 | 805
